High-throughput results (PubChem BioAssay)
An excerpt weighted towards active compounds, which were near 8.2% of everything screened.
ELG1 repair inh: blocks ELG1-dependent DNA repair in HEK293T cells. Potency, µM (doses to about 46.1 µM), without a hit: at the highest dose activity change, negative = inhibition, most hits filed as inhibitors. HEK293T ELG1-luciferase reporter, luminescence, 16 h; DNA damage induced by 5-fluorouridine. AID 504467. hit rate 2.3% among 330,000; note: % is set by controls: 0 for no effect and ±100 for the full control effect; nearly all actives have a fitted effect of over 55% in size
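Quantitative HTS, concentration-response format. 2,000 cells/well co-treated with 5-fluorouridine and compound, 16 hr in 5% CO2 at 37 °C; ONE-Glo luminescence read after 30 min.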
KB-V1 MDR tox: kills drug-selected multidrug resistant KB-V1 cells; AID 1347076; Potency, µM (titrated, usually from 46.1 µM), usual class: cytotoxic; KB-V1 MDR cells viability, CellTiter-Glo, 72 h; hit rate 3.4% among 400,000; note: % is set by controls: 0 for no effect and ±100 for the full control effect; nearly all actives have a fitted effect of over 60% in size
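KB-V1, DMEM (no phenol red) + 10% FBS; cpd pin-transferred, titration series; 72 h, 37 degrees C; CellTiter-Glo, luminescence. Data normalized, curve-fit.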
MCF10A rereplic: induces DNA re-replication in MCF 10a normal breast cells. MCF 10A DNA re-replication, Hoechst nuclear intensity, 48 h. Potency, µM (titrated, usually from 46.1 µM), for inactives: at the top dose activity, positive = re-replication, most hits filed as activators. hit rate 2.9% among 350,000. AID 624296; note: % of control where 0% means no effect; nearly all actives have a fitted effect of over 50% in size
SW480 rereplic: DNA re-replication induction in SW480 cells | SW480 DNA re-replication, Hoechst DNA content imaging, 48 h | Potency, µM (highest dose often 46.1 µM), for inactives: top-dose re-replication activation, usual class: activators | hit rate 1.8% among 340,000 | AID 624297; note: % of control where 0% means no effect; nearly all actives have a fitted effect of over 55% in size
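Image-based DNA-content assay: after two days of treatment, nuclei were labelled with the DNA dye Hoechst and imaged, and hits were compounds raising the count of nuclei showing high fluorescence intensity.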
KB-3-1 cytotox: KB-3-1 parental cell cytotoxicity | KB-3-1 viability, CellTiter-Glo ATP luminescence, 72 h | Potency, µM (highest dose often 46.1 µM), most hits filed as cytotoxic | hit rate 1.4% among 400,000 | AID 1347075; note: % is set by controls: 0 for no effect and ±100 for the full control effect; nearly all actives have a fitted effect of over 60% in size
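Viability of parental KB-3-1 cells, measured by CellTiter-Glo luminescence, followed a 72 h incubation at 37 °C with pinned compounds in phenol-red-free DMEM containing 10% FBS.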
* hit, by the source's call. Calls come from the whole dose curve; as a rule, active = well fitted curve in the direction sought with a large enough effect; inconclusive = small, poorly fitted or top-dose-only effect, or another doubt; inactive = no such curve, though single readings can be large; an effect the other way counts as inactive or inconclusive. Potency is the fitted concentration of half-maximal effect.

Screening CCOC(=O)Nc1nc(-c2ccccc2)c(C(=O)c2ccccc2)s1 returned ELG1 repair inh inconclusive, KB-V1 MDR tox 1.2µM*, MCF10A rereplic 1.2µM*, SW480 rereplic 0.92µM* and KB-3-1 cytotox 0.82µM*.
For O=C(NCCS(=O)(=O)N1CCN(c2ccccc2)CC1)c1ccc(Br)o1 the results were ELG1 repair inh 20%, KB-V1 MDR tox inconclusive, MCF10A rereplic 0%, SW480 rereplic inconclusive and KB-3-1 cytotox inactive.
`CCOc1ccc(CN(C)C(=O)CNC(=O)c2ccccc2)cc1` gave ELG1 repair inh 1%, KB-V1 MDR tox inactive, MCF10A rereplic 7%, SW480 rereplic -2% and KB-3-1 cytotox inactive.
Screening Cc1ccc(NC(=S)NNC(=O)c2nnn(-c3ccccc3)c2C)cc1 returned ELG1 repair inh 11%, KB-V1 MDR tox 21µM*, MCF10A rereplic -75%, SW480 rereplic 71% and KB-3-1 cytotox inactive.
For Cc1nc(C)c(-c2csc(Nc3ccc(N)cc3)n2)s1 the results were ELG1 repair inh inconclusive, KB-V1 MDR tox inactive, MCF10A rereplic 27%, SW480 rereplic 1% and KB-3-1 cytotox inactive.
Screening Cc1cc(C(=O)N2CCN(c3ccc([N+](=O)[O-])cc3)CC2)co1 returned ELG1 repair inh -8%, KB-V1 MDR tox inactive, MCF10A rereplic 3%, SW480 rereplic 3% and KB-3-1 cytotox inactive.
Screening Cc1ccc(-c2nc3ccc(Br)cn3c2Cc2cccc(Cl)c2)cc1 returned KB-V1 MDR tox inactive and KB-3-1 cytotox inconclusive.
COc1cc2c(cc1NC(=O)CSc1cccc[n+]1[O-])oc1ccccc12 was read as ELG1 repair inh 26%, KB-V1 MDR tox 12µM*, MCF10A rereplic 15%, SW480 rereplic -7% and KB-3-1 cytotox inconclusive.
`COc1ccc(NS(=O)(=O)c2ccc3oc(SC)nc3c2)cc1` gave ELG1 repair inh -19%, KB-V1 MDR tox inconclusive, MCF10A rereplic inconclusive, SW480 rereplic -3% and KB-3-1 cytotox inconclusive.
Screening COc1ccc(NC(=O)c2cc(-c3ccccc3O)no2)cc1 returned KB-V1 MDR tox inactive and KB-3-1 cytotox inactive.
Cc1ccc2nc(-c3ccc(C)c(NC(=O)COc4ccccc4Cl)c3)oc2c1 was read as KB-V1 MDR tox inactive and KB-3-1 cytotox inconclusive.
Screening O=C(CN1CCN(c2ncc(C(F)(F)F)cc2Cl)CC1)N1CCN(c2ncc(C(F)(F)F)cc2Cl)CC1 returned ELG1 repair inh inconclusive, KB-V1 MDR tox inactive, MCF10A rereplic inconclusive, SW480 rereplic inconclusive and KB-3-1 cytotox inconclusive.
`O=C1NC(=S)SC1=Cc1ccccc1Br` gave KB-V1 MDR tox inactive, MCF10A rereplic 15µM*, SW480 rereplic 1% and KB-3-1 cytotox inconclusive.
Screening Cc1nc(C)c(-c2csc(Nc3cccnc3)n2)s1 returned ELG1 repair inh inconclusive, KB-V1 MDR tox 3.3µM*, MCF10A rereplic -6%, SW480 rereplic -3% and KB-3-1 cytotox inactive.
Screening COCc1c(Br)c(C)nc(OCC(=O)N/N=C/c2ccc(C)o2)c1C#N returned ELG1 repair inh -1%, KB-V1 MDR tox inconclusive, MCF10A rereplic 0.73µM*, SW480 rereplic 8% and KB-3-1 cytotox inactive.
Screening Cc1cc(NCc2ccccc2)n2ncc(-c3ccccc3)c2n1 returned ELG1 repair inh inconclusive, KB-V1 MDR tox inactive, MCF10A rereplic 18µM*, SW480 rereplic inconclusive and KB-3-1 cytotox inconclusive.
Nc1ccc2cc3[nH]c4cc(N)ccc4c3nc2c1 was read as KB-V1 MDR tox inactive, MCF10A rereplic 18µM*, SW480 rereplic 3.3µM* and KB-3-1 cytotox inconclusive.
`Cc1cccc(S(=O)(=O)NC(=O)C2(C)CCN2C(=O)Cc2cccs2)c1` (stereo unspecified) gave KB-V1 MDR tox inactive and KB-3-1 cytotox inactive.
O=C(Nc1ccc(N2CCOCC2)cc1)c1ccc([N+](=O)[O-])o1 was read as ELG1 repair inh inconclusive, KB-V1 MDR tox inconclusive, MCF10A rereplic 4.6µM*, SW480 rereplic 1.3µM* and KB-3-1 cytotox inactive.
